Most compounds without a hit are left out; they make up all but 11% or so of the library.
NPR1 antag: Natriuretic polypeptide receptor (hNpr1) antagonism - Primary qHTS; HEK293 hNpr1 GloSensor cGMP, ANP-stimulated luminescence; Potency, µM (doses to about 46.3 µM), inactives show at the top dose activity change, negative = inhibition, hits mostly inhibitors; 1.6% of 76,000 active; calls by dose curve; also: nearly all actives have a fitted effect of over 60% in size
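Compound pre-incubated 30 min at room temperature on GloSensor-loaded HEK293 cells stably carrying hNpr1 and the pGS-40F cGMP biosensor. Stimulation uses hNppA at 0.1 nM final; luminescence is taken at baseline and 20 min post-agonist.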
HEK cytotox: Cytotoxic Profiling in HEK 293 Cell Line of Diverse Libraries Using Quantitative High-Throughput Screening. Potency, µM (doses to about 115 µM), for inactives: at the top dose activity change, negative = cytotoxicity, most hits filed as inhibitors. 6.6% of 94,000 active. HEK 293 viability, ATP luminescence (CellTiter-Glo), 48-72 h; also: nearly all actives have a fitted effect of over 60% in size
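Viability of HEK 293 cells, plated at 250 cells/well, was judged by cellular ATP after compound treatment for 48 or 72 hr. Luminescence was imaged 10 min after CellTiter-Glo addition at room temperature.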
FLuc inh: Firefly luciferase inhibition profiling of diverse chemical library using quantitative high-throughput screening; Luciferin 4-monooxygenase (Photinus pyralis), P08659; purified P. pyralis luciferase, luminescence, biochemical; Potency, µM (doses to about 115 µM), hits mostly inhibitors; 2.5% of 76,000 active; also: nearly all actives have a fitted effect of over 65% in size
Target sequence (P08659 whole entry, looked up): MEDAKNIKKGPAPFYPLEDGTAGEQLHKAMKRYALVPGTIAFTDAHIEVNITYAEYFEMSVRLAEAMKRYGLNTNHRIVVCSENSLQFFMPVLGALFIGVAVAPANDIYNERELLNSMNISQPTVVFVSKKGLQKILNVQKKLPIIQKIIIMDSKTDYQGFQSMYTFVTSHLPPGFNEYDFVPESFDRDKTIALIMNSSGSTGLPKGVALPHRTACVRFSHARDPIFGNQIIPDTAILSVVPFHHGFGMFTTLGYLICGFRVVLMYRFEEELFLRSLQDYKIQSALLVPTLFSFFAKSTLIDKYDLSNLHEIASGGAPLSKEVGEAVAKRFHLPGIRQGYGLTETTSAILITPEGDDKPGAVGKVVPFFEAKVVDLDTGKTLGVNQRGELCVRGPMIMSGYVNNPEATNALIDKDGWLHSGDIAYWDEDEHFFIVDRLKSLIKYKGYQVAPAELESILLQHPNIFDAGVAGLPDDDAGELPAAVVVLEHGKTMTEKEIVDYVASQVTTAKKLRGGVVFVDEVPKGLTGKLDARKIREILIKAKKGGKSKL
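Purified P. pyralis luciferase (10nM final) in 50mM Tris acetate pH 7.5, 10mM Mg acetate, 0.01% Tween-20, 0.05% BSA with 10uM D-luciferin and 10uM ATP. Compounds titrated qHTS. Luminescence imaged on CCD.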
3T3 cytotox: Cytotoxic Profiling in NIH 3T3 Cell Line of Diverse Libraries Using Quantitative High-Throughput Screening; 4.3% of 94,000 active; Potency, µM (doses to about 96.7 µM), for the others: at the highest dose activity change, negative = cytotoxicity, hits mostly inhibitors; NIH 3T3 viability, CellTiter-Glo ATP luminescence, 48-72 h; also: nearly all actives have a fitted effect of over 55% in size
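Mouse fibroblast NIH 3T3 cells, 400 per well, received compound via pintool and were incubated for 48 or 72 hr prior to CellTiter-Glo ATP luminescence measurement.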
* hit, by the source's call; i = inactive; ? = inconclusive; / = not tested or not shown; [ ] = another dose, or the depositor's remark. Unless noted, calls follow the shape of the dose curve; as a rule, active = well fitted curve in the direction sought with a large enough effect; inconclusive = small, poorly fitted or top-dose-only effect, or another doubt; inactive = no such curve, though single readings can be large; an effect the other way counts as inactive or inconclusive. % is scaled to controls: 0 for no effect and ±100 for the full control effect; potency is read from the fitted curve at half-maximal effect.

SMILES | NPR1 antag | HEK cytotox | FLuc inh | 3T3 cytotox
CCC1=C(C(=O)OC)C(c2ccccc2OC)N2C(CC(=O)NCC3CCCO3)=CSC2=N1 (stereo not drawn) | -22.0% | -13.7% | i | -4.4%
CCOc1ccc(C2Cn3nnc(-c4nc(-c5ccncc5)no4)c3CO2)cc1 (stereo not drawn) | -8.5% | -29.1% | i | -33.7%
Cc1ccccc1CN1Cc2nc(-c3cncnc3)ccc2OCC1=O | -11.3%[70.6 µM] | ? | i | 100µM*
Fc1ccccc1CN1CC[C@H](c2nnc(Cc3ccccc3)o2)C1 | 2.1%[70.6 µM] | -10.3%[172 µM] | i | -9.4%[138 µM]
CCn1ccnc1CN(C)Cc1cn(Cc2ccccc2)nc1-c1cc2ccccc2o1 | -21.2% | 44.7µM* | i | 39.8µM*
O=C(NC1CCCN(c2cc(-c3ccc(F)cc3)[nH]n2)C1)c1ccc2nc[nH]c2c1 (stereo not drawn) | -23.5% | ? | 15.8µM* | ?
CN1CCN(c2cc(=O)c3ccnc(-c4ccnn4C)c3o2)CC1 | 1.5%[70.6 µM] | -7.0%[172 µM] | i | 39.8µM*
COc1ccc(Nc2nc(-c3c(C)noc3C)cc3cc(CO)oc23)cc1OC | -8.0%[70.6 µM] | ? | i | ?
COc1ccc(C(=O)N2CCN3CCS(=O)(=O)N(C4CC4)C(=O)C3C2)c(OC)c1 (stereo not drawn) | / | 1.8% | / | -9.9%
NC1CCCCN(Cc2cc3ccccc3o2)C1 (stereo not drawn) | -2.2% | ? | i | -10.2%
Cc1ccccc1N1CCN(C(=O)c2cc3cn(C4CC4)cc3s2)CC1 | -17.6% | 79.4µM* | i | ?
c1cncc(O[C@H]2COCCN(C3CCC3)C2)c1 | 1.1%[70.6 µM] | ? | i | 50.1µM*
O=C(NC1CC1)c1nc(-c2cc(Cl)cc(Cl)c2)c2ccccn12 | -4.2%[70.6 µM] | ? | i | -12.4%[138 µM]
Fc1ccccc1-c1noc(-c2nc(C3CC3)no2)n1 | ? | ? | 4.47µM* | -21.2%
COc1cccc(CNC(=O)c2cc(-c3cccc(C(F)(F)F)c3)c3nncn3n2)c1 | / | ? | / | -12.5%
C[S+](=O)([O-])N1CC2(CCCN(Cc3ccccn3)C2)Cc2ccccc21 (stereo not drawn) | / | -11.2% | / | 0.3%
Cc1ccc(C(=O)N2CCCC(C(=O)N3CCC(c4nc5ncccc5[nH]4)CC3)C2)cc1 (stereo not drawn) | / | -0.3% | / | -25.1%
Cc1ccccc1C(=O)N1CCN(c2ccnc3ccnn23)CC1 | / | -24.4%[172 µM] | / | ?
COc1ccc(NC(=O)N2C[C@@H]3C[C@H](C2)c2c(NC(=O)c4ccc5c(c4)OCO5)ccc(=O)n2C3)cc1 | 4.0% | -27.7% | i | 0.5%
Cc1c(-c2ccccc2F)[nH]c2ccc(CNC(=O)CCn3cnnc3)cc12 | 0.1% | -8.8% | ? | ?
COc1ccc(-c2ccc3ncc(Nc4ccc(CCO)cc4)n3n2)cn1 | 0.8%[70.6 µM] | ? | i | ?
CN1C[C@@H](NC(=O)CC(C)(C)CC(=O)O)C[C@H]1c1nc(-c2ccccc2)no1 | 8.4%[70.6 µM] | -4.7%[172 µM] | ? | -12.5%[174 µM]
Cc1csc(NC(=O)c2cnc3c(c2)N([S+](=O)([O-])c2cccnc2)CCC3)n1 | 6.0%[70.6 µM] | -12.9%[172 µM] | i | 100µM*
C#CCNC(=O)C1CCN(c2nccc(Nc3ccc(C)cc3)n2)CC1 | / | 50.1µM* | / | ?
CC(C)CC(=O)NC1CCN(c2cnn(Cc3ccccc3)c(=O)c2)CC1 | 6.1% | -22.8% | i | -14.5%
SMILES | NPR1 antag | HEK cytotox | FLuc inh | 3T3 cytotox
COC1CCN(C(=O)c2ccnc(-c3nnc4ccc(N(C)c5ccccc5)nn34)c2)CC1 | -5.7% | ? | i | 3.55µM*
COc1ccc(Cn2c(=O)c(C(=O)N3CCN([S+](=O)([O-])c4cccs4)CC3)nc3cccnc32)cc1 | / | -29.5% | / | -18.6%
Cc1cn2nc(C(=O)NCc3ccc(C(F)(F)F)cc3)cc2c(N2CCCC2)n1 | -9.8% | 44.7µM* | i | ?
O=C(c1nc2cccnc2n(C2CCCCC2)c1=O)N1CCN(c2ncccn2)CC1 | / | 1.5% | / | -22.1%
Cc1ccc(NC(=O)c2ccc3c(c2)N(C)C2CCCN2C3=O)cc1 (stereo not drawn) | -23.4% | 5.1% | 22.4µM* | i
COc1ccc(C2(C(=O)NCc3ccccc3F)CCOCC2)cc1 | / | -3.4% | / | -8.9%

Screens as filed in PubChem.
